The values that follow come from PubChem BioAssay AID1345085 (National Center for Advancing Translational Sciences (NCATS), 2018).

Inconclusive results are not listed. A number with no mark means an inactive call. Activity calls are given as the source filed them. The call rests on the fitted dose curve; in most records, active means well fitted cell-killing curve with a large enough effect; inconclusive means small, poorly fitted or top-dose-only effect, or effect the other way; inactive means no such curve, though single readings can be large or run the other way.
On the % scale 0 is the no-effect control and ±100 the full control effect; potency means the concentration at half of the fitted maximal effect.

The subject of the test is Es-2. The test can be described thus: Confirmatory qHTS for gynecologic anti-cancer compounds from libraries of approved drugs and bioactive compounds. Further: nearly all actives have a fitted effect of over 55% in size. Conditions: gynecologic cancer cell panel viability, ATPlite luminescence, 48 h; series mostly up to 57.6 µM; activity change, negative = viability loss: at the top concentration. In outline:
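Seeding 1,000 cells per well preceded overnight (16 h) attachment, after which 48 h drug treatment across 57.5 uM–0.977 nM (11 points) was applied. Remaining cellular ATP, detected by ATPlite luminescence, defined IC50.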
On the technique in general: Quantitative high-throughput screening tests each substance at several concentrations.
For `C=C(C)[C@H]1Cc2c(ccc3c2O[C@@H]2COc4cc(OC)c(OC)cc4[C@@H]2C3=O)O1`, the Potency is 0.685 µM (active).

Turning to `C[C@]12CC[C@H]3[C@@H](CCC4=CC(=O)CC[C@@H]43)[C@@H]1CC[C@@H]2OC(=O)CCc1ccccc1`, the “activity change, negative = viability loss” value is -4.17%.

In the case of `CCN1CCN(C(=O)Cc2ccc(Nc3ncc(F)c(Nc4ccc(C(=O)Nc5ccccc5Cl)cc4)n3)cc2)CC1`, the “activity change, negative = viability loss” value was -8.79%.

Take `C[C@H]1CCC/C=C/C2C[C@H](O)C[C@H]2[C@H](O)/C=C/C(=O)O1` (some centres undefined): the Potency is 0.485 µM (active).

With `CCC(=O)O[C@H]1CC[C@H]2[C@@H]3CCC4=CC(=O)CC[C@]4(C)[C@H]3CC[C@]12C`, the “activity change, negative = viability loss” value was 5.91%.

Consider `C/C=C(/C)C(=O)O[C@H]1C(C)=C2[C@H]([C@@H]1OC(=O)CCCCCCC)[C@@](C)(OC(C)=O)C[C@H](OC(=O)CCC)[C@@]1(O)[C@H]2OC(=O)[C@@]1(C)O`, for which the Potency is 27.3 µM (active).

With `O=C(O)Cc1ccccc1`, the “activity change, negative = viability loss” value is 20.5%.

Regarding `CCNC(=O)C[C@@H]1N=C(c2ccc(Cl)cc2)c2cc(OC)ccc2-n2c(C)nnc21`, the Potency is 24.3 µM (active).

`CCOc1ccccc1-n1c(C(C)N2CCN(C(=O)COc3ccc(Cl)cc3)CC2)nc2ccccc2c1=O` (centres undefined): the Potency was 3.43 µM (active).
